DT40 TDP1 CPT: growth inhibition of DT40 Tdp1-/-;hTDP1 cells with camptothecin (screen for TDP1 inhibitors); hit rate 12% among 420,000; AID 686979; chicken DT40 Tdp1-/-;hTDP1 cells + 20 nM CPT, ATP luminescence, 48 h; Potency, µM (highest dose often 46.2 µM), for inactives: at the top dose activity change, negative = growth inhibition, usual class: inhibitors; note: potency is the fitted concentration of half-maximal effect; nearly all actives have a fitted effect of over 55% in size
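Cell growth measured by CellTiter-Glo luminescence after a minimum 48 h, 37 C compound exposure with 20 nM CPT in Tdp1-knockout DT40 cells stably expressing hTDP1, seeded 400/well; qHTS titration format.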
IL-1B inflam inh: inflammasome signaling inhibition, IL-1 beta readout. AID 743279. THP-1 LPS/ATP IL-1B secretion, AlphaLISA, 16 h; hits give low values. hit rate 4.7% among 360,000. activity change, % at 57.5 µM; in the data active = activity change below about -50%; inconclusive = mostly about -30% to -49%
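THP-1 cells pretreated 1 hr with compounds (up to 57.5 uM final), then stimulated with LPS (250 ng/mL final) plus ATP (1.25 mM final); secreted IL-1B measured by AlphaLISA after 16 hr, decreased signal indicating inhibition.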
CtBP-E1A blk: blocks the CtBP interaction with E1A. AlphaScreen GST-E1A/His-CtBP binding, 1536-well; hits give low values. hit rate 0.49% among 340,000. activity change, % (concentration not given with the values); in the data active = activity change below about -65%; inconclusive = mostly about -30% to -63%
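In 5 uL wells, 23 nL compound meets equimolar GST-E1A and His-CtBP (5X stock 125 nM each) for 2 h, 37 °C. Beads (5X, 50 ug/mL) then 1 h, 37 °C, dark.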
TDP1 inh: inhibitors of human tyrosyl-DNA phosphodiesterase TDP1 | Q9NUW8 | recombinant TDP1, AlphaScreen DNA substrate cleavage | Potency, µM (doses to about 130 µM), inactives show at the highest dose activity change, negative = inhibition, most hits filed as inhibitors | hit rate 0.28% among 350,000; note: potency is the fitted concentration of half-maximal effect; nearly all actives have a fitted effect of over 40% in size
Target sequence (Q9NUW8 whole entry, looked up): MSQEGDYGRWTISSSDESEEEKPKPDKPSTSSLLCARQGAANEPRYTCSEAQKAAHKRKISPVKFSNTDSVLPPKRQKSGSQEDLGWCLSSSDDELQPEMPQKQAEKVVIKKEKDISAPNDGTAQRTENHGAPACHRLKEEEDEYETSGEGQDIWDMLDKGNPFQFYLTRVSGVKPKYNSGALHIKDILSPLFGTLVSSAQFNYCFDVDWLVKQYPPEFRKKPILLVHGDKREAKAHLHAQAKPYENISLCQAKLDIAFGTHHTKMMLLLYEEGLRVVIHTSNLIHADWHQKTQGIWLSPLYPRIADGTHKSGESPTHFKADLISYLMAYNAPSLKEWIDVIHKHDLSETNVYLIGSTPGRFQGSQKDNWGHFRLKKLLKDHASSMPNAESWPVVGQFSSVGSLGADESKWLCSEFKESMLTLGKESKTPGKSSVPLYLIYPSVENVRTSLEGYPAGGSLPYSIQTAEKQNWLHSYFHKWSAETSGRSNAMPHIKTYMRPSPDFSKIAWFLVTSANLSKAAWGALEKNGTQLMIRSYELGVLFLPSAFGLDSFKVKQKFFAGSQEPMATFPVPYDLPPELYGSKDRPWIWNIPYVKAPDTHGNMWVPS
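Compounds were preincubated with Tdp1 (1 nM final) for 15 min at room temperature before substrate (15 nM final) started a 5 min reaction; beads (10 ug/ml final) were then added for 10 min before AlphaScreen detection.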
DT40 TDP1 no CPT: qHTS for Inhibitors of human tyrosyl-DNA phosphodiesterase 1 (TDP1): qHTS in cells in absence of CPT | DT40 Tdp1-/- hTDP1 cells, no CPT, ATP luminescence, 48 h | Potency, µM (highest dose often 46.2 µM), without a hit: top-dose activity change, negative = growth inhibition, hits mostly inhibitors | hit rate 15% among 420,000 | AID 686978, 2013; note: potency is the fitted concentration of half-maximal effect; nearly all actives have a fitted effect of over 55% in size
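A cellular qHTS used chicken DT40 cells lacking endogenous Tdp1 but carrying stably transfected human TDP1. Compounds were applied without camptothecin, and cell growth kinetics were judged by ATP-dependent luminescence after ≥48 hr.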
Six1-Eya2 blk: Six1/Eya2 interaction inhibition | activity change, % (test concentration not listed) | AlphaScreen GST-Six1/His-Eya2 binding, biochemical; hits give low values | Q15475+O00167 | AID 651725 | hit rate 0.56% among 360,000; in the data active = activity change below about -65%; inconclusive = mostly about -30% to -63%
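Six1/Eya2 binding was read as AlphaScreen signal after compounds were pinned into GST-Six1 plus His-tagged Eya2 (5X stock 250/500 nM) in pH 8.0 Tris/NaCl/TCEP buffer, beads added, then incubated 1 h, 37 C, dark.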
An asterisk follows results filed as active; ? = inconclusive; · = no result given; [ ] = remark or other dose. In the library only some 18% were active in any assay of this set; here they are far more common. Unless noted, calls come from the whole dose curve; as a rule, active = well fitted curve in the direction sought with a large enough effect; inconclusive = small, poorly fitted or top-dose-only effect, or another doubt; inactive = no such curve, though single readings can be large; an effect the other way counts as inactive or inconclusive. % is set by controls: 0 for no effect and ±100 for the full control effect.

SMILES	DT40 TDP1 CPT	IL-1B inflam inh	CtBP-E1A blk	TDP1 inh	DT40 TDP1 no CPT	Six1-Eya2 blk
COc1cc(OC)cc(C(=O)NC(C(=O)NNC(=O)CN(C)S(=O)(=O)c2ccc(C)cc2)C(C)C)c1 (stereo unspecified)	6.2%	-2.2	·	·	?	1.9
CC(=O)c1ccc(OCC(O)Cn2nnc3ccccc32)cc1 (stereo unspecified)	?	-0.3	-24.6	2.0%	-20.6%	-3.9
CC1CCN(S(=O)(=O)c2cccc(-c3cn4cc(Cl)ccc4n3)c2)CC1	?	3.9	-8.4	5.1%	23.1µM*	-12.1
COc1ccccc1NC(=O)C1CCCN(S(=O)(=O)c2ccc3c(c2)CC(C)N3C(C)=O)C1 (stereo unspecified)	?	0.8	-22.4	3.2%	7.31µM*	-3.9
COc1ccc(S(=O)(=O)n2cccc2)c(OC)c1	10.2%	35.1	0.7	3.9%	-3.0%	-3.8
O=C(Cc1ccccc1[N+](=O)[O-])NCC1(c2cccc3c2OCO3)OCCO1	-5.4%	19.2	5.0	·	2.9%	6.1
CCCCCCCCN1C(=O)[C@H](CC(=O)NCc2cccc3ccccc23)C[C@@]2(C(=O)OCC)CCC=C12	?	?	-1.6	·	20.6µM*	-8.4
Cn1cnc([N+](=O)[O-])c1Sc1nc2ccccc2[nH]1	10.3µM*	-97.3*	-1.8	3.5%	18.4µM*	-1.5
CC(C)NCC(O)COCCOc1ccc(Cl)cc1 (stereo unspecified)	-5.2%	-9.3	·	·	?	3.0
CC(=O)c1c(C)[nH]c(C(=O)OCCCCN2C(=O)c3ccccc3C2=O)c1C	8.2µM*	17.2	1.9	1.0%	4.11µM*	-6.4
CCOc1ccc(N(C)S(=O)(=O)c2ccc(C)c(C(=O)Nc3nnc(C4CC4)s3)c2)cc1	-8.5%	-3.1	·	2.2%	4.61µM*	-17.7
CCCCNC1=NCCS1	-13.1%	0.0	-3.1	-1.2%	-2.9%	-3.4
CCC(C)(C)NC(=O)Cc1ccc(OC)c(OC)c1	-4.8%	11.1	4.6	-1.0%	-0.6%	1.7
NC(=O)c1ccc(SCC(=O)OCC(=O)N2CCCC2=O)c([N+](=O)[O-])c1	-0.1%	6.5	-23.6	·	-6.6%	-1.4
Cc1ccc(S(=O)(=O)Nc2ccc3c(c2)n(C)c(=O)n3C)cc1	10.3µM*	-3.0	1.0	0.2%	?	9.9
O=C(COC(=O)c1ccccc1O)NCc1ccc2c(c1)OCO2	5.8%	8.7	2.5	-1.2%	?	5.1
O=C(CSc1nnc(-c2ccc(C(F)(F)F)cn2)o1)Nc1ccccc1Cl	1.8%	-4.8	?	1.3%	-1.4%	-84.0*
CCOC(=O)N1CCN(Cc2ccc3c(c2)CN(C(=O)c2ccc(C#CC(C)(C)O)o2)CCO3)CC1	?	·	·	·	9.2µM*	·
CCCn1c(C(C)Nc2nc(-c3ccc(Cl)c([N+](=O)[O-])c3)cs2)nc2ccccc21 (stereo unspecified)	23.1µM*	-15.9	·	·	?	-14.7
COc1ccccc1N1CCN(/N=C\c2cccnc2)CC1	12.2%	4.4	-2.9	·	-3.9%	4.5
Cc1csc(NC(=O)CSCc2c(C)noc2C)n1	-19.6%	4.7	4.5	·	-21.4%	6.7
COc1ccc(C(O)Cn2ccsc2=NC(C)=O)cc1 (stereo unspecified)	23.1µM*	26.4	4.4	9.4%	?	0.0
Cc1ccc(OCC(=O)N(Cc2ccc(Cl)cc2)CC2CCCO2)cc1C (stereo unspecified)	?	·	·	-8.9%	?	·
CCOCCCNC(=O)c1ccc2c(c1)ncn2-c1ccc(C)cc1C	-26.2%	-16.2	-5.3	·	16.4µM*	10.0
CCn1c(C)nc2cc(C(=O)N/N=C/c3ccc(N4CCOCC4)cc3)ccc21	-17.3%	10.7	0.0	7.7%	?	-3.9
SMILES	DT40 TDP1 CPT	IL-1B inflam inh	CtBP-E1A blk	TDP1 inh	DT40 TDP1 no CPT	Six1-Eya2 blk
Cc1cccc(NC(=O)CSc2nc3ccccc3nc2N2CC(C)OC(C)C2)c1 (stereo unspecified)	?	7.4	16.5	·	?	17.4
Cc1cc(C)cc(N(CC(=O)N/N=C/c2ccncc2)S(=O)(=O)c2ccccc2)c1	-26.8%	-54.0*	-3.4	1.9%	-27.2%	-4.0
COc1ccccc1CNCc1cc(Br)ccc1OC	?	?	-2.0	-3.7%	16.4µM*	-1.1
Cc1ccc(NC(=S)NC(=O)C2CCCCC2)c(Br)c1	?	46.1	8.1	-2.6%	14.6µM*	-9.2
O=C(COC(=O)c1ccccc1C(=O)c1ccccc1)NCc1ccc(F)cc1	?	-76.8*	4.4	1.3%	?	3.1
O=C(Cc1ccccc1)NCCc1ccc(Cl)cc1Cl	9.0%	16.6	7.2	0.0%	-8.5%	10.1
CCN(CC)CC(=O)Nc1cccc(S(=O)(=O)N2CCCC2)c1	-26.4%	4.6	-7.5	0.6%	?	7.2
Cc1ccc2c(c1)N(CC(=O)NC1CCCC1)C(=O)C(C)O2 (stereo unspecified)	5.6%	-7.3	-8.5	·	1.8%	2.9
CCOC(=O)c1ccc(S(=O)(=O)N2CCN(C(=O)c3cc(=O)c4ccccc4o3)CC2)cc1	-0.3%	-115.7*	-9.7	4.3%	-6.3%	8.1
O=C(Nc1ccc(NC(=O)c2cc3ccccc3o2)cc1)c1ccccc1	-26.8%	·	·	-4.0%[12.3 µM]	-24.9%	·
CCCCCCCCCCOC(=O)NC1CCS(=O)(=O)C1 (stereo unspecified)	?	-4.3	-9.1	-4.6%	20.6µM*	3.1
CC[C@@H](C)C(NC(=O)OC(C)(C)C)c1cn([C@@H](Cc2cc3ccccc3[nH]2)C(=O)N2CCN(C(=O)OC(C)(C)C)CC2)nn1 (stereo partly specified)	23.1µM*	?	-0.8	7.7%	23.1µM*	-0.8
COCCNC(=O)c1cc2c(=O)n(C)c3ccccc3c2n1C	-10.4%	-6.0	-0.6	-1.0%	-14.4%	-0.4
COc1ccc(-n2nc3ccc(NC(=O)c4c(OC)cccc4OC)cc3n2)cc1	16.4µM*	·	·	-1.9%	14.6µM*	·
CC1Oc2ccccc2C=C1/C=N/NC(=O)c1ccccc1 (stereo unspecified)	9.2µM*	-1.0	4.4	0.0%	25.9µM*	-3.7
CCN(CC)S(=O)(=O)c1cccc(-c2nnc(SC(C)C#N)n2Cc2ccccc2)c1 (stereo unspecified)	14.6µM*	-18.9	13.0	0.0%	18.4µM*	0.3
Cc1cc(C)c(C(=O)Cn2cnc3cc([N+](=O)[O-])ccc3c2=O)cc1C	?	2.2	-12.1	3.7%	18.4µM*	?
